{"source": "paper PMC4336329", "about": "(PLoS ONE, 2015)", "note": "Among all 310,000 compounds or so, about 14,000 (4.5%) showed an effect of 50% or more. The effect is printed as a negative number. Only a selection was taken, and strong results are over-represented in it overall.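 Further: peak tail current of the secondary pulse compared with the same well before compound.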", "data": [{"target": "human ether-à-go-go-related gene (hERG) potassium channel (human, UniProt Q12809)", "sequence (Q12809 whole entry, looked up)": "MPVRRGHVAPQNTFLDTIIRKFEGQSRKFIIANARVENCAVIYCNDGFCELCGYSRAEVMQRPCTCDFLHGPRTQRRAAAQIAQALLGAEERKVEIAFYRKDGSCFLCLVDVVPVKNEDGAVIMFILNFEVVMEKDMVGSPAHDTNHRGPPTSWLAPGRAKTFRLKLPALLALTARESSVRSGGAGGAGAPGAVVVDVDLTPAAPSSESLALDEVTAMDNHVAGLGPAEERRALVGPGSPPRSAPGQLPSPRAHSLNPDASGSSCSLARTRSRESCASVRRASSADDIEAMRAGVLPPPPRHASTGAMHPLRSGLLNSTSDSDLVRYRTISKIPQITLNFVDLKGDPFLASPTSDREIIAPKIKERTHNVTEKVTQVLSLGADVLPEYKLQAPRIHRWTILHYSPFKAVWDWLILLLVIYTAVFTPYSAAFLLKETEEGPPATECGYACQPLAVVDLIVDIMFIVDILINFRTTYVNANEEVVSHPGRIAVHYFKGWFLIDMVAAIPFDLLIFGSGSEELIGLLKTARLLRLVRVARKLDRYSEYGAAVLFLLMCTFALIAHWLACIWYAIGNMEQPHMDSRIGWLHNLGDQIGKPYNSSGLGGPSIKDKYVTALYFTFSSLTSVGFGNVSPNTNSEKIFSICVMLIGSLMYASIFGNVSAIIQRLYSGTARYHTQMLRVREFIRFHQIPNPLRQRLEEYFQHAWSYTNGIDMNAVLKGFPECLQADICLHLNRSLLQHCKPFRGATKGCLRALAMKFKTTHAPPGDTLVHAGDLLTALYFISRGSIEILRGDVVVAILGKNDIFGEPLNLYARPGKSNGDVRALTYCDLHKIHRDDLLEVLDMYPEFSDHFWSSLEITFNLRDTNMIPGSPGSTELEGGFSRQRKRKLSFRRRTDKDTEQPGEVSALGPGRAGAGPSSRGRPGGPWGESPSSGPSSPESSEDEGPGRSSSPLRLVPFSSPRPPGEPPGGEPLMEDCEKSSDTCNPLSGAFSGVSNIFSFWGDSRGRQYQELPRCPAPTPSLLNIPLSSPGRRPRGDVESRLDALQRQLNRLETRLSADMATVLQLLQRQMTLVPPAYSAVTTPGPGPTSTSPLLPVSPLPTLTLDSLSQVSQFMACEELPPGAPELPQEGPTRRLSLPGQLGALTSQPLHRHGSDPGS", "assay": "primary screen, population patch clamp on CHO cells stably expressing hERG; higher = less effect of the substance", "method": "Briefly, Chinese hamster ovary (CHO) cells stably expressing the hERG channel were dislodged from tissue culture flasks and dispensed into PPC plates. […] During the recording, background leak currents were estimated by a 100 ms step to -80 mV from an initial holding potential of -70 mV and subtracted from the subsequent current measurement. The campaign was conducted in two phases using slight differences in recording protocol. In the first phase, the initial voltage pulse used a 100 ms step to -30 mV from a holding potential of -70 mV, a 2 s conditioning step to +25 mV, and a 2 s test step to -30 mV. During the second phase of the screen, the potential during the conditioning step was raised to +45 mV. In both phases of the campaign, a secondary voltage pulse was applied using the same parameters as the second phase initial pulse. The initial and secondary pulses were applied in the absence of compound, and upon application of 1 μM and 10 μM test concentrations. […]", "units": {"hERG current change (%, negative = inhibition) at 10uM": "%"}, "values": [{"smiles": "COc1ccc(NC(=S)N(CCCN2CCOCC2)C(C)c2cc3cccc(OC)c3o2)cc1", "note": "(stereo not drawn)", "hERG current change (%, negative = inhibition) at 10uM": -35.5}, {"smiles": "Cn1ncc(Cl)c1C(=O)NNC(=O)Nc1cccc2ccccc12", "hERG current change (%, negative = inhibition) at 10uM": 7.09}, {"smiles": "Cc1ccc(S(=O)(=O)N2CCC(C(=O)OCc3c(C)noc3C)CC2)cc1C", "hERG current change (%, negative = inhibition) at 10uM": -15.8}, {"smiles": "Nc1ccc2ncccc2c1N", "hERG current change (%, negative = inhibition) at 10uM": 6.47}, {"smiles": "CC(C)=CCOc1ccc2c(C)c(CC(=O)N3C[C@H]4C[C@@H](C3)c3cccc(=O)n3C4)c(=O)oc2c1C", "hERG current change (%, negative = inhibition) at 10uM": -57.3}, {"smiles": "CCCOC(=O)c1ccc(NC(=O)CC(C)(C)C)cc1", "hERG current change (%, negative = inhibition) at 10uM": -11.1}, {"smiles": "COc1ccc([C@H]2CC(=O)C=C(c3ccccc3)C2)cc1OC", "hERG current change (%, negative = inhibition) at 10uM": -3.04}, {"smiles": "Cc1ccc(S(=O)(=O)N(C)/N=C/c2ccc(C(=O)O)cc2)cc1", "hERG current change (%, negative = inhibition) at 10uM": -7.51}, {"smiles": "O=C(/C=C/c1cccs1)c1ccc(Br)cc1", "hERG current change (%, negative = inhibition) at 10uM": 7.19}, {"smiles": "CC1=C(C(N)=O)C(c2ccccc2)n2nc(-c3ccncc3)nc2N1", "note": "(stereo not drawn)", "hERG current change (%, negative = inhibition) at 10uM": 11.2}, {"smiles": "Cc1ccc(Nc2cc(C)c3c(O)cccc3n2)cc1C.Cl", "hERG current change (%, negative = inhibition) at 10uM": 19}, {"smiles": "COc1ccc(-n2cc(CNCCCn3ccnc3)c(-c3cccc(F)c3)n2)cc1", "hERG current change (%, negative = inhibition) at 10uM": -75.2}, {"smiles": "CCN(CC(=O)NC(C)(C)C)C(=O)c1ccc(Br)cc1", "hERG current change (%, negative = inhibition) at 10uM": 2.64}, {"smiles": "O=C1N(Cc2cccc(Cl)c2)C[C@@H]2C[C@@H](c3ccco3)N3CCC[C@@]123", "hERG current change (%, negative = inhibition) at 10uM": -25.9}, {"smiles": "CCOC(=O)C1CCN(C(=O)C2CCN(c3nc4ccc(OC)cc4s3)CC2)CC1", "hERG current change (%, negative = inhibition) at 10uM": -67.6}, {"smiles": "O=C1C=C(O)C(n2cncn2)C(c2ccc3c(c2)OCO3)C1", "note": "(stereo not drawn)", "hERG current change (%, negative = inhibition) at 10uM": 17.1}, {"smiles": "Cc1cc(C)c(C#N)c(SCc2nnc(-c3ccccc3)o2)n1", "hERG current change (%, negative = inhibition) at 10uM": -0.532}, {"smiles": "Cl.O=C(c1ccccc1)N1CCN(CC(O)COc2cccc3ccccc23)CC1", "note": "(stereo not drawn)", "hERG current change (%, negative = inhibition) at 10uM": -28.1}, {"smiles": "COc1cccc(CNC(=O)c2nnn(CC(=O)Nc3ccc(C)c(C)c3)c2N)c1", "hERG current change (%, negative = inhibition) at 10uM": 1.8}, {"smiles": "CN(C)CCCNC(=S)N(Cc1cccs1)Cc1cc2cc3c(cc2[nH]c1=O)OCCO3", "hERG current change (%, negative = inhibition) at 10uM": 6.79}, {"smiles": "CC(=O)Nc1ccc(Nc2nnc(-c3ccc(C)c(S(=O)(=O)NCC4CCCO4)c3)c3ccccc23)cc1", "note": "(stereo not drawn)", "hERG current change (%, negative = inhibition) at 10uM": -5.1}, {"smiles": "O=C(C1CCC(=O)N(C2CCCCCC2)C1)N1CCN(c2ccccc2Cl)CC1", "note": "(stereo not drawn)", "hERG current change (%, negative = inhibition) at 10uM": -42.9}, {"smiles": "CCOC(=O)N/N=C(\\C)c1cccs1", "hERG current change (%, negative = inhibition) at 10uM": 20.2}, {"smiles": "Cc1ccc(NC(=O)c2cccs2)cc1S(=O)(=O)Nc1cccc(Cl)c1", "hERG current change (%, negative = inhibition) at 10uM": 8.25}, {"smiles": "CC1CN(CC(=O)Nc2ccc(S(N)(=O)=O)cc2)CC(C)O1", "note": "(stereo not drawn)", "hERG current change (%, negative = inhibition) at 10uM": -52}, {"smiles": "COc1ccc(CN2CCc3ccccc3C2)c(OC)c1", "hERG current change (%, negative = inhibition) at 10uM": -28.4}, {"smiles": "CCOc1ccccc1CN1CCN(Cc2ccc(C)o2)CC1CCO", "note": "(stereo not drawn)", "hERG current change (%, negative = inhibition) at 10uM": -37.9}, {"smiles": "Brc1ccc(-c2nnc3c4ccccc4nc(N4CCOCC4)n23)cc1", "hERG current change (%, negative = inhibition) at 10uM": -8.42}, {"smiles": "CCN1C(=O)C2(Nc3ccccc3-c3nc4ccccc4n32)c2cc(OC)ccc21", "note": "(stereo not drawn)", "hERG current change (%, negative = inhibition) at 10uM": -4.35}, {"smiles": "COC(=O)c1cccc(C(=O)N2CCC(CO)(Cc3ccccc3Cl)CC2)c1", "hERG current change (%, negative = inhibition) at 10uM": -23.1}, {"smiles": "COC(=O)[C@@]1(Cc2ccc(OC)cc2)[C@H]2c3cc(C(=O)N4CCCC4)n(C[C@H](O)CO)c3C[C@H]2CN1C(=O)c1ccccc1", "hERG current change (%, negative = inhibition) at 10uM": -1.32}, {"smiles": "O=C(CCC(=O)N1CCN(c2cccc(Cl)c2)CC1)N1CCN(c2ccccc2)CC1", "hERG current change (%, negative = inhibition) at 10uM": -55.6}, {"smiles": "CC1CC2c3cccc(C(=O)O)c3C(=O)N2c2ccc(Cl)cc21", "note": "(stereo not drawn)", "hERG current change (%, negative = inhibition) at 10uM": 5.97}, {"smiles": "COc1ccc(OCc2nc3c4cc(OC)c(OC)cc4nc(=S)n3[nH]2)cc1", "hERG current change (%, negative = inhibition) at 10uM": 11.7}, {"smiles": "COCCNc1nc(-c2ccccc2)nc2ccccc12.Cl", "hERG current change (%, negative = inhibition) at 10uM": -32.5}, {"smiles": "CCCCN(C(=O)c1ccc([N+](=O)[O-])s1)c1c(N)n(CCCC)c(=O)[nH]c1=O", "hERG current change (%, negative = inhibition) at 10uM": -12.9}, {"smiles": "COc1ccc(Nc2nc(N3CCN(C)CC3)nc3ccccc23)c(OC)c1", "hERG current change (%, negative = inhibition) at 10uM": -75.4}, {"smiles": "Cc1ccc(NC(=O)Nc2ccccc2)c(Br)c1", "hERG current change (%, negative = inhibition) at 10uM": -1.55}, {"smiles": "Cn1nc(-c2ccc(N3CCOCC3)c(NS(=O)(=O)c3ccc(Cl)cc3)c2)c2ccccc2c1=O", "hERG current change (%, negative = inhibition) at 10uM": -9.74}, {"smiles": "Nn1c(SCC(=O)Nc2c(F)cc(F)cc2Br)nnc1C1CCCCC1", "hERG current change (%, negative = inhibition) at 10uM": 3.21}, {"smiles": "Cc1cc([N+](=O)[O-])nn1CC(=O)Nc1c(C)n(C)n(-c2ccccc2)c1=O", "hERG current change (%, negative = inhibition) at 10uM": 18.4}, {"smiles": "COc1ccc(CN2CCN(CCc3ccccc3)C(CCO)C2)c(Cl)c1OC", "note": "(stereo not drawn)", "hERG current change (%, negative = inhibition) at 10uM": -60.1}, {"smiles": "Nc1nc(CSC(=S)N2CCN(c3ccccc3)CC2)nc(Nc2ccc(F)cc2)n1", "hERG current change (%, negative = inhibition) at 10uM": 2.14}, {"smiles": "CN(Cc1ccccc1)C1CCCN(C(=O)c2ccc(Cl)s2)C1", "note": "(stereo not drawn)", "hERG current change (%, negative = inhibition) at 10uM": -30.4}, {"smiles": "Cn1nccc1C(=O)NC1CCN(Cc2ccccc2)CC1", "hERG current change (%, negative = inhibition) at 10uM": -14.4}, {"smiles": "CCC1Oc2ccccc2N(CC(=O)NCCCN2CCCC2)C1=O", "note": "(stereo not drawn)", "hERG current change (%, negative = inhibition) at 10uM": 15.9}, {"smiles": "COc1ccc(CC2(CO)CCN(CC3=Cc4cc(Cl)ccc4OC3)CC2)cc1", "hERG current change (%, negative = inhibition) at 10uM": -58.3}, {"smiles": "Cc1ccc(/C=N/n2c(C)nc3ccccc3c2=O)o1", "hERG current change (%, negative = inhibition) at 10uM": 10.9}, {"smiles": "Cc1cc(C)cc(NC(=S)NC2CC3CCC(C2)N3Cc2ccco2)c1", "note": "(stereo not drawn)", "hERG current change (%, negative = inhibition) at 10uM": -71.5}, {"smiles": "CCOC(=O)C1CCN(C(=O)COc2cc(C)c(Br)cc2C)CC1", "hERG current change (%, negative = inhibition) at 10uM": -54.7}, {"smiles": "CCCNC(=O)NC(C(=O)OC)C12CC3CC(CC(C3)C1)C2", "note": "(stereo not drawn)", "hERG current change (%, negative = inhibition) at 10uM": -10.8}, {"smiles": "COc1ccc(NC(=S)N2CCN(S(C)(=O)=O)CC2)cc1OC", "hERG current change (%, negative = inhibition) at 10uM": 4.68}, {"smiles": "COC(=O)c1ccc(CN2CCC(CO)(Cc3ccccc3Cl)CC2)cc1", "hERG current change (%, negative = inhibition) at 10uM": -64.8}, {"smiles": "COc1ccc(C)cc1Nc1n[n+](-c2ccccc2)c(-c2cc(OC)c(OC)cc2Br)s1.[Cl-]", "hERG current change (%, negative = inhibition) at 10uM": -48.9}]}]}
